{"source": "PubChem BioAssay AID504332", "about": "(National Center for Advancing Translational Sciences (NCATS), 2011)", "note": "Where “and” joins values, the source holds several entries; their conditions need not be identical. Equal values may be shown once. The whole screen tested about 350,000 compounds, of which about 31,000 (8.9%) were called active. Another 15% or so got no clear call; they are omitted. Calls come from the whole dose curve; as a rule, active = well fitted inhibition curve with a large enough effect; inconclusive = small, poorly fitted or top-dose-only effect; inactive = no such curve, though single readings can be large or run the other way. Shown is part of a subset that was picked to be rich in actives. More than one record can exist for a structure, and the calls need not agree. % is set by controls: 0 for no effect and ±100 for the full control effect; potency is the fitted concentration of half-maximal effect.", "data": [{"molecular_target": "Histone-lysine N-methyltransferase EHMT2 (Homo sapiens) (UniProt Q96KQ7)", "sequence (Q96KQ7 913-1193 limits assumed)": "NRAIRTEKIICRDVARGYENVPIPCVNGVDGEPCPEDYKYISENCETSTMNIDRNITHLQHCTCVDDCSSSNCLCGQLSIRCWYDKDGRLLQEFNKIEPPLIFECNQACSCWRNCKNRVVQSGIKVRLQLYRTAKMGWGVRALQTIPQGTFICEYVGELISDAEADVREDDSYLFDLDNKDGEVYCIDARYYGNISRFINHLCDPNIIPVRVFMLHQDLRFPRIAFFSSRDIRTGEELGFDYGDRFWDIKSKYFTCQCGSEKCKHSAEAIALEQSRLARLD", "assay": "qHTS Assay for Inhibitors of Histone Lysine Methyltransferase G9a; note: nearly all actives have a fitted effect of over 75% in size", "conditions": "G9a H3K9 monomethylation, AlphaScreen, 2 h; series mostly up to 59 µM; activity, negative = inhibition: at the top concentration", "in_short": "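Compounds were preincubated with 20 nM G9a for 15 min, after which biotinylated H3K9 peptide (500 nM) and SAM (20 uM) started a 2 h room-temperature reaction. Monomethylated product was quantified by antibody-based AlphaScreen chemiluminescence.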", "values": [{"smiles": "CC(Oc1ccc(F)cc1)C(=O)Nc1ccccc1C(=O)NC1CC1", "note": "(stereo unspecified)", "activity, negative = inhibition": "-3.62% [at 102 µM] (inactive)"}, {"smiles": "O=C(c1ccc(Oc2ccc(Cl)cc2)c([N+](=O)[O-])c1)N1CCCC1", "activity, negative = inhibition": "-2.93% [at 102 µM] (inactive)"}, {"smiles": "O=C(CSc1nc(-c2ccco2)cc(C(F)(F)F)n1)NCc1cccs1", "activity, negative = inhibition": "-1.69% (inactive)"}, {"smiles": "O=C(Nc1ncccc1O)c1ccc(S(=O)(=O)N2CCCCCC2)cc1", "activity, negative = inhibition": "5.43% [at 102 µM] (inactive)"}, {"smiles": "COc1ccc(-c2ccc(=O)n(CC(=O)Nc3ccc(Br)cc3F)n2)cc1", "activity, negative = inhibition": "0.314% (inactive)"}, {"smiles": "CCc1cnc2c(c1SCC(=O)c1ccccc1)c(=O)n(C)c(=O)n2C", "activity, negative = inhibition": "-0.675% (inactive)"}, {"smiles": "O=C(CSc1nccn1Cc1ccc(Cl)cc1)NCc1ccccc1", "activity, negative = inhibition": "-22.1% (inactive)"}, {"smiles": "O=S(=O)(O)Oc1c[nH]c2ccccc12", "Potency": "2.51 µM (active)"}, {"smiles": "COc1ccc(OC)c(-c2nc(C(N)=O)c3c(n2)n(-c2ccc4c(c2)OCO4)c(=O)n3C)c1", "activity, negative = inhibition": "-0.66% (inactive)"}, {"smiles": "CCCCn1c(=S)[nH]c2ncccc2c1=O", "activity, negative = inhibition": "17.8% [at 2.33 µM] (inactive)"}, {"smiles": "O=c1cc(CO)oc(C(Nc2cccc([N+](=O)[O-])c2)c2ccccn2)c1O", "note": "(stereo unspecified)", "Potency": "0.794 µM (active)"}, {"smiles": "O=C(O)CSCc1nc2ccccc2s1", "activity, negative = inhibition": "-10.2% (inactive)"}, {"smiles": "CCOc1ccc(CCNC(=O)c2csc3c2CCCCC3)cc1", "activity, negative = inhibition": "-6.99% (inactive)"}, {"smiles": "O=C(OCC(=O)N1CCCC1)c1ccc(Cl)nc1", "activity, negative = inhibition": "4.27% (inactive)"}, {"smiles": "CCC(C)NC(=O)c1ccc(NC(=O)CC2SC(N3CCCCC3)=NC2=O)cc1", "note": "(stereo unspecified)", "activity, negative = inhibition": "-0.745% [at 12.7 µM] (inactive)"}, {"smiles": "O=c1oc2c(CN3CCCCC3)c(O)ccc2c2c1CCCCC2", "activity, negative = inhibition": "0.621% [at 102 µM] (inactive)"}, {"smiles": "CCCn1c(=S)[nH]c2ccc(C(F)(F)F)cc21", "Potency": "11.2 µM (active)"}, {"smiles": "CC1=C(C(=O)OCC(C)C)C(c2ccc(OCc3ccccc3)cc2)N2C(=O)CCSC2=N1", "note": "(stereo unspecified)", "activity, negative = inhibition": "-28.6% (inactive)"}, {"smiles": "CC1=C(C(=O)OCC2CCCCC2)C(c2c(F)cccc2Cl)CC(=O)N1", "note": "(stereo unspecified)", "activity, negative = inhibition": "7.87% (inactive)"}, {"smiles": "COc1ccccc1CNC(=O)C(=O)NCC(c1ccco1)S(=O)(=O)c1ccc(F)cc1", "note": "(stereo unspecified)", "activity, negative = inhibition": "-4.12% (inactive)"}, {"smiles": "COc1cccc(CNC(=O)c2ccc3c(c2)sc2nc(-c4cccc(OC)c4)cn23)c1", "activity, negative = inhibition": "-1.93% (inactive)"}, {"smiles": "Cn1c(SCC(=O)N2CCCC2)nnc1-c1ccc2c(c1)OCO2", "activity, negative = inhibition": "-0.309% [at 102 µM] (inactive)"}, {"smiles": "COc1ccccc1C(=O)NCCC(=O)NC1=NCCS1", "activity, negative = inhibition": "43% [at 12.7 µM] (inactive)"}, {"smiles": "COc1ccc2c(c1)C(C)=CC(C)(C)N2C(=O)CNCc1ccc2c(c1)OCO2", "Potency": "28.2 µM (active)"}, {"smiles": "CC(OC(=O)CN1C(=O)c2ccccc2C1=O)C(=O)c1ccccc1", "note": "(stereo unspecified)", "activity, negative = inhibition": "12.8% [at 12.7 µM] (inactive)"}, {"smiles": "O=c1n(Cc2cccc(C(F)(F)F)c2)c2ccccc2c2nc(-c3ccccc3)nn12", "activity, negative = inhibition": "6.25% (inactive)"}, {"smiles": "CN(CC(=O)Nc1ccc(F)c(F)c1F)C(=O)Cn1cnc2c1c(=O)n(C)c(=O)n2C", "activity, negative = inhibition": "25.9% [at 12.7 µM] (inactive)"}, {"smiles": "N#Cc1cccc(OC(=O)c2ccc3c(=O)n4c(nc3c2)CCC4)c1", "activity, negative = inhibition": "-1.34% [at 0.501 µM] (inactive)"}, {"smiles": "CCc1ccccc1NC(=O)CN(C)C(=O)c1cc(C2CC2)nn1-c1ccccc1", "activity, negative = inhibition": "14.2% [at 12.7 µM] (inactive)"}, {"smiles": "CCCc1cc(=O)[nH]c(SCC(=O)c2c(N)n(CC(C)C)c(=O)n(C)c2=O)n1", "activity, negative = inhibition": "-10.6% [at 102 µM] (inactive)"}, {"smiles": "Cc1ccc2cc(C#N)c(NCCNC(=S)NCCCN3CCOCC3)nc2c1", "Potency": "39.8 µM (active)"}, {"smiles": "Cc1ccc(S(=O)(=O)N2CCC(C(=O)NCCC3=CCCCC3)CC2)cc1C", "activity, negative = inhibition": "15.2% [at 0.501 µM] (inactive)"}, {"smiles": "Cc1c(NC(=O)CSc2nnc(-c3cccnc3)n2N)c(=O)n(-c2ccccc2)n1C", "activity, negative = inhibition": "24.5% [at 12.7 µM] (inactive)"}, {"smiles": "COc1cccc(Cn2c(SCc3ccc(C(=O)N4CCCCC4)cc3)nc3ccncc32)c1", "activity, negative = inhibition": "-21.9% (inactive)"}, {"smiles": "Cc1ccc(OC(=O)CCC(=O)Nc2ccc(Br)cc2)cc1", "activity, negative = inhibition": "4.61% (inactive)"}, {"smiles": "COc1ccc(CCn2c(-c3ccco3)nc3nc4ccccc4nc32)cc1OC", "activity, negative = inhibition": "-36.8% [at 12.7 µM] (inactive)"}, {"smiles": "NC(=O)c1ccc(Nc2ccc3nonc3c2[N+](=O)[O-])cc1", "Potency": "56.2 µM (active)"}, {"smiles": "C[N+](C)(CCCCCC[N+](C)(C)CCCN1C(=O)c2cccc3cccc(c23)C1=O)CCCN1C(=O)c2cccc3cccc(c23)C1=O", "Potency": "inactive and 22.4 µM (active)"}, {"smiles": "CCc1ccccc1NC(=O)N1CCN(C(=O)c2nsc3ccccc23)CC1", "activity, negative = inhibition": "12.5% (inactive)"}, {"smiles": "COCCCNc1nc2c(-c3cccc(C)c3)nnn2c2ccc(Cl)cc12", "activity, negative = inhibition": "3.35% [at 0.501 µM] (inactive)"}, {"smiles": "COc1ccc(-c2cn[nH]c2-c2ccc(OC)cc2)cc1", "activity, negative = inhibition": "-3.6% [at 102 µM] (inactive)"}, {"smiles": "COc1ccc(NC(=O)Nc2cccc3cccnc23)cc1", "activity, negative = inhibition": "-19.4% [at 102 µM] (inactive)"}, {"smiles": "Cc1ccc(S(=O)(=O)N2CCN(C)CC2)cc1C(=O)NC1CCCCC1", "activity, negative = inhibition": "107% [at 102 µM] (inactive)"}, {"smiles": "COc1ccc(C2(C)NC(=O)N(CC(=O)c3ccc4c(c3)OCO4)C2=O)cc1", "note": "(stereo unspecified)", "activity, negative = inhibition": "100% [at 102 µM] (inactive)"}, {"smiles": "CCOC(=O)c1ccc(NC(=O)CCS(=O)(=O)c2ccc(C)cc2)cc1", "activity, negative = inhibition": "-30.4% (inactive)"}, {"smiles": "Cn1cc(CNC(=O)c2ccc(OC3CCN(Cc4ccccn4)CC3)cc2)cn1", "activity, negative = inhibition": "0.355% [at 102 µM] (inactive)"}, {"smiles": "Cc1ccc(Cl)cc1NC(=O)CSc1nccn1C", "activity, negative = inhibition": "-2.21% (inactive)"}, {"smiles": "O=C(NCCC1CCCCN1S(=O)(=O)c1cccs1)C(=O)Nc1ccc(F)cc1F", "note": "(stereo unspecified)", "activity, negative = inhibition": "-3.33% [at 0.501 µM] (inactive)"}, {"smiles": "CN1CCN(C(c2cc3cc4c(cc3[nH]c2=O)OCCO4)c2nnnn2C2CCCC2)CC1", "note": "(stereo unspecified)", "activity, negative = inhibition": "-7.18% [at 102 µM] (inactive)"}, {"smiles": "Brc1ccccc1C1N=C(c2ccccc2)NO1", "note": "(stereo unspecified)", "Potency": "50.1 µM (active)"}, {"smiles": "O=C(CCNS(=O)(=O)c1ccccc1)NCCSc1ccc(Br)cc1", "activity, negative = inhibition": "9.11% (inactive)"}, {"smiles": "CCN(CC)CCNS(=O)(=O)c1ccc(/C=C/C(=O)O)cc1", "Potency": "39.8 µM (active)"}, {"smiles": "CCOC(=O)c1sc(NC(=O)CSc2nc(C)cc(C(F)(F)F)n2)c(C#N)c1C", "Potency": "11.2 µM (active)"}, {"smiles": "COc1ccc(CCN(C(=O)COc2ccccc2)c2nc(-c3ccccc3)cs2)cc1OC", "activity, negative = inhibition": "-1.75% (inactive)"}, {"smiles": "COc1cc(OC)cc(C(=O)Nc2ccc3nc(Nc4cccc(C(F)(F)F)c4)cc(C)c3c2)c1", "activity, negative = inhibition": "-2.07% (inactive)"}, {"smiles": "CCOc1cccc(=O)c2c(C)n(CC3CCCO3)c(C)c12", "note": "(stereo unspecified)", "Potency": "70.8 µM (active)"}, {"smiles": "COc1ccccc1-n1ccnc1SCC(=O)NC(C)(C)C", "activity, negative = inhibition": "19.7% [at 102 µM] (inactive)"}, {"smiles": "O=C1c2cccc3cccc(c23)C(=O)N1CCCCCc1n[nH]c(=S)o1", "Potency": "2.51 µM (active)"}, {"smiles": "Nc1ccc2nc3c(=O)[nH]c(=S)[nH]c3nc2c1", "Potency": "10 µM (active)"}, {"smiles": "CN1CCN(CCCCOc2cccc3ccccc23)CC1", "activity, negative = inhibition": "26.3% [at 2.33 µM] (inactive)"}, {"smiles": "CCn1c(SCC(=O)NC2CC2)nnc1-c1ccncc1", "activity, negative = inhibition": "14.2% [at 102 µM] (inactive)"}]}]}
